For 10 compounds, composite z-score and z-score results are on record in PubChem BioAssay.

In test [1] the test system is Wnt5a (protein binding on small-molecule microarray). Put plainly: Wnt5a binders on small-molecule microarray, primary screen, biophysical, 635/667 nm fluorescence (AID 1142).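 Further: fluorescence read at 667 nm with signal to noise per printed feature.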 Conditions: 635 nm fluorescence, higher = more signal.
Test [2] in a line: cell viability in Huh7 cells, primary screen, cytotoxicity control for HCV replication inhibitor project, CellTiter-Glo luminescence, basal, 48 h (AID 1143).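 Further: Huh7 hepatoma cells carrying a hepatitis C replication reporter with no stimulus; test concentration not given here.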 Conditions: Huh7 HCV replicon, higher = more signal, called active from +8 up or from −8 down. (Cellular ATP, detected with luciferase, serves as a proxy for viable cell number.)
Test [3] in a line: P. aeruginosa biofilm formation inhibitors, primary screen, PAO1 strain, BacTiter-Glo luminescence, LB-PBS (AID 1144). Particulars: 12 h, higher = more signal.
Test [4] in a line: CREB reporter modulators without forskolin, primary screen, cell-based, PC12, CRE-LacZ reporter, unstimulated (AID 1145). Particulars: no forskolin, luminescence, 4.5 h, higher = more signal, called active from +8 up or from −8 down.
Test [5] can be described thus: CREB reporter modulators under forskolin, primary screen, cell-based, PC12, CRE-LacZ reporter, forskolin-stimulated (AID 1146).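 Further: PC12 cells with 6xCRE LacZ reporter stimulated by forskolin 10 µM; beta-galactosidase reporter signal reflecting CREB driven transcription.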 Particulars: luminescence, 4.5 h, higher = more signal, called active from +8 up or from −8 down.
Test [6] addresses Streptavidin (Streptomyces avidinii) (UniProt P22629). Description: streptavidin binders on small-molecule microarray, primary screen, artefact control for SMM compound annotation, biophysical, 635/667 nm fluorescence (AID 1147).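 Further: signal reflects streptavidin binding to arrayed compounds as a control protein.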 Particulars: streptavidin binding, higher = more signal.
The nature of test [7]: small-molecule binders of probe aInhba, primary screen, biochemical, small-molecule microarray, 635/667 nm fluorescence (AID 1148).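 Further: score merges 667nm spot fluorescence with signal-to-noise for antibody binding to printed compounds.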 Particulars: higher = more signal.
Test [8] concerns the target Torsin-1A (Homo sapiens) (UniProt O14656). Description: torsin A binders from cell lysate, primary screen, small-molecule microarray, wild-type, 635/667 nm (AID 1149). Conditions: COS7 hTOR1A-WT lysate, 635 nm fluorescence, higher = more signal.
The target is the same in test [9]. Put plainly: small-molecule binders of mutant TOR1A in lysate, primary screen, cell lysate, small-molecule microarray, COS7 lysate, 635/667 nm fluorescence (AID 1150).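 Further: score pools 667 nm emission and signal to noise measuring lysate protein binding.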 Particulars: COS7 hTOR1A mutant lysate, 635 nm fluorescence, higher = more signal.
Test [10] deals with Sonic hedgehog protein (Shh). Description: small-molecule binders of Shh protein, primary screen, biochemical, small-molecule microarray, 635/667 nm fluorescence (AID 1151).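 Further: Shh protein binding to compounds spotted on small-molecule microarray slides; score combines spot fluorescence intensity with signal-to-noise across triplicate slides.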 Particulars: small-molecule microarray binding, 635 nm fluorescence; higher = more signal.

Calls of active or inactive are those of the source. Unless noted, how the calls were made is not given here.

Chain of Torsin-1A (Homo sapiens) (O14656 whole entry, looked up): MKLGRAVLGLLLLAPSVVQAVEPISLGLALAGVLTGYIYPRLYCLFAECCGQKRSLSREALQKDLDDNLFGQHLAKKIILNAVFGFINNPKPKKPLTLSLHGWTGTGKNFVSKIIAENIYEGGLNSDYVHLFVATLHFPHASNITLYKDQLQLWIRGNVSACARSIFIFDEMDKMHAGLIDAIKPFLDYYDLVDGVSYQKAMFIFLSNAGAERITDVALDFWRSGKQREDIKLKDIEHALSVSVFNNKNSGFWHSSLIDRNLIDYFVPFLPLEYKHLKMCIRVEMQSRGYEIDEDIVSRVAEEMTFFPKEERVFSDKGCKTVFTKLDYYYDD
Chain of Streptavidin (Streptomyces avidinii) (P22629 whole entry, looked up): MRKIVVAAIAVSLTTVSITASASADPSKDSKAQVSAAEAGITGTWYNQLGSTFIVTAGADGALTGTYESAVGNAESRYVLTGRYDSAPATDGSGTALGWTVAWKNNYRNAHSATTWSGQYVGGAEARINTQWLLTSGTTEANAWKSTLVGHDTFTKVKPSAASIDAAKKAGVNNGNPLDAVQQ

Consider `COC(=O)C(CC#Cc1ccc2c(c1)[C@]1(C(=O)N2)[C@H](c2ccc(OCCO)cc2)N2[C@H](c3ccccc3)[C@H](c3ccccc3)OC(=O)[C@H]2[C@@H]1C(=O)O)C(=O)OC`, for which the composite z-score came to 0.138 in [1]; 0.344 in test [6]; 0.717 in [7]; 0.477 in the test with Torsin-1A (Homo sapiens) [8]; 0.538 in the test with Torsin-1A (Homo sapiens) [9]; 0.759 in test [10]. Moreover, the z-score in test [2] was -0.565 (inactive); in test [3] it was -1.11 (inactive); in test [4], -0.554 (inactive); in test [5], 0.295 (inactive).
Regarding `C#CCNS(=O)(=O)N(C)C`, the composite z-score in test [1] is -0.006; in test [6], 0.0573; in test [7], -0.222; in the test with Torsin-1A (Homo sapiens) [8] it was 0.073; in the test with Torsin-1A (Homo sapiens) [9], 0.0442; in [10], 0.666. For the same compound, the z-score in test [2] is 0.251 (inactive); in test [3] it was -0.441 (inactive); in test [4], -0.882 (inactive); in [5], 0.526 (inactive).
For `C=C(COC)C(=O)CC[C@H](OC(=O)c1ccccc1-c1ccccc1C(=O)O)c1ccc(OCCO)cc1`, the composite z-score in [1] was 0.314; in [6] it was -0.237; in [7] it was 0.0906; with Torsin-1A (Homo sapiens) [8] it was 2.29; with Torsin-1A (Homo sapiens) [9], 0.383; in test [10], 1.81. Further, the z-score in test [2] is -0.0319 (inactive); in test [3], -0.623 (inactive); in [4], 2.19 (inactive); in [5] it was -0.42 (inactive).
`O=C1O[C@H](c2ccccc2)[C@H](c2ccccc2)N2[C@H]1[C@@H](C(=O)NC[C@H](O)c1ccccc1)[C@]1(C(=O)Nc3ccccc31)[C@H]2c1ccccc1OCCO`: the composite z-score in test [1] was -0.0435; in [6], -0.164; in test [7], 0.0841; in the test with Torsin-1A (Homo sapiens) [8], 0.735; with Torsin-1A (Homo sapiens) [9] it was 1.18; in [10] it was 1.29. For the same compound, the z-score is -6.33 (inactive) in test [2], -0.908 (inactive) in [3], -0.581 (inactive) in test [4] and -0.563 (inactive) in test [5].
On to `COC(=O)[C@@]1(Cc2ccccc2)[C@H]2c3cc(C(=O)N(C)C)n(Cc4ccccn4)c3C[C@H]2CN1C(=O)c1ccccc1`, for which the composite z-score in [1] is 0.283; in [6], 2.27; in [7], 0.38; with Torsin-1A (Homo sapiens) [8] it was -0.208; with Torsin-1A (Homo sapiens) [9], 0.239; in test [10], -0.709. Also, the z-score was -1.16 (inactive) in test [2], -0.0189 (inactive) in test [3], 1.73 (inactive) in [4] and 1.42 (inactive) in test [5].
Turning to `COCCCNC(=O)[C@@]1(Cc2ccccc2N=[N+]=[N-])N=C(c2ccc(OCCCO)cc2)O[C@H]1c1ccccc1CN=[N+]=[N-]`, the composite z-score in test [1] was 0.972; in test [6], 1.08; in test [7] it was 0.246; with Torsin-1A (Homo sapiens) [8], 0.554; in the test with Torsin-1A (Homo sapiens) [9], 0.752; in [10], -0.265. The z-score in [2] was -5.06 (inactive); in [3], -0.389 (inactive); in test [4] it was 1.84 (inactive); in test [5], -1.75 (inactive).
As to `CN(C)CCCCNC(=O)[C@H]1C[C@H]2C(=O)N[C@@H](CCCC[N+](C)(C)C)C(=O)N2[C@H]1c1cccc(OCCO)c1`, the composite z-score came to 0.446 in test [1]; 0.773 in [6]; 0.0228 in test [7]; 1.04 with Torsin-1A (Homo sapiens) [8]; 1.01 with Torsin-1A (Homo sapiens) [9]; 2.01 in test [10]. The z-score in [2] was -0.255 (inactive); in test [3], -1.16 (inactive); in [4], -0.659 (inactive); in [5] it was -0.197 (inactive).
Turning to `CN(C)C(=O)[C@]1(Cc2ccccc2N=[N+]=[N-])N=C(c2ccc(OCCCO)cc2)O[C@@H]1c1ccccc1CN=[N+]=[N-]`, the composite z-score is 0.556 in test [1]; 1.27 in test [6]; 0.282 in test [7]; 0.683 with Torsin-1A (Homo sapiens) [8]; 0.84 with Torsin-1A (Homo sapiens) [9]; 0.307 in test [10]. Moreover, the z-score in [2] was -4.87 (inactive); in [3] it was -1.57 (inactive); in test [4], 1.57 (inactive); in test [5], 0.367 (inactive).
Turning to `CC1(C)[C@@H]2CC(C(O)C3C=CC4C(=O)N(c5ccccc5)C(=O)C4N3Nc3ccccc3F)=C[C@@H]1C2` (stereo not given in full), the composite z-score amounted to 0.512 in test [1]; 0.5 in test [6]; 0.0291 in test [7]; 0.233 in the test with Torsin-1A (Homo sapiens) [8]; 0.541 with Torsin-1A (Homo sapiens) [9]; 0.625 in test [10]. For the same compound, the z-score in [2] was -2.69 (inactive); in test [3] it was -1.31 (inactive); in [4], -0.826 (inactive); in test [5] it was -0.7 (inactive).
In the case of `COc1ccc([Si](C)(C)[C@H]2[C@H](CCO)O[C@@]3(C(=O)N(Cc4cccc(N5CCOC5=O)c4)c4ccccc43)[C@@H]2C)cc1`, the composite z-score was 0.217 in test [1]; 0.71 in test [6]; -0.0736 in test [7]; -0.0637 in the test with Torsin-1A (Homo sapiens) [8]; -0.217 with Torsin-1A (Homo sapiens) [9]; 1.47 in test [10]. The z-score in test [2] was -5.72 (inactive); in test [3], -0.112 (inactive); in [4] it was 0.907 (inactive); in test [5], -0.827 (inactive).
